Results from PubChem BioAssay.

What follows are molecules tested on Lefty1 (assay: Lefty1 protein binding to printed compounds – biochemical, small-molecule microarray, 635/667 nm fluorescence, primary screen (AID 1139)). Conditions: fluorescence 635/667, higher = more signal.

| Structure (SMILES) | composite z-score |
| --- | --- |
| CCCC[C@@H]1C[C@H]1[C@@H](NC(=O)c1cccs1)c1ccc(-c2ccccc2)cc1 | 0.361 |
| COC(=O)[C@@]1(Cc2ccc(OC)cc2)[C@H]2c3cc(C(=O)N4CCCC4)n(Cc4ccc(O)c(OC)c4)c3C[C@H]2CN1C(=O)c1ccccc1 | -0.304 |
| [N-]=[N+]=NCc1ccccc1C[C@]1(C(N)=O)COC(c2ccc(OCCCO)cc2)=N1 | 0.299 |
| C=C(COC)C(=O)CC[C@@H](OC(C)=O)c1ccc(CO)o1 | 1.73 |
| O=C1c2ccccc2[C@](Cc2ccccc2I)(C(=O)NCCN2CCOCC2)[C@H](c2ccc(CO)cc2)N1Cc1ccccc1Cl | 0.526 |
| COCCCNC(=O)[C@]1(CCC(=O)OC(C)(C)C)N=C(c2ccc(OCCCO)cc2)O[C@@H]1c1ccccc1CN=[N+]=[N-] | 0.19 |
| C=CCNC(=O)[C@@H]1[C@H]2C(=O)O[C@H](c3ccccc3)[C@H](c3ccccc3)N2[C@H](c2ccc(OCCO)cc2)[C@@]12C(=O)Nc1ccc(C#CCC(C(=O)OC)C(=O)OC)cc12 | 0.728 |
| COc1cc2c(cc1OC)CN(C(=O)[C@@H]1[C@H]3C(=O)O[C@H](c4ccccc4)[C@H](c4ccccc4)N3[C@H](c3ccccc3OCCO)[C@@]13C(=O)Nc1ccc(C#CCCO)cc13)CC2 | 0.904 |
| C=CCC(OC(C)=O)[C@@H]1[C@@H](N(Cc2cc3ccccc3o2)C(=O)c2cccc3ccccc23)c2cc(OCCCO)ccc2N1C(=O)c1ccc(-c2ccccc2)cc1 (stereo not given in full) | 0.218 |
| COC(=O)[C@@]1(Cc2ccc(F)cc2)[C@H]2c3cc(C(=O)N4CCCC4)n(CCCNc4ncc(C(F)(F)F)cc4Cl)c3C[C@H]2CN1C(=O)c1ccccc1 | -0.695 |
